Several values for one entry are separate records, joined by “and”; a condition that tells them apart may be missing. Equal entries are not always repeated. Results filed as inconclusive are left out. Where a call stands in place of a potency, no number is given. More than one record can exist for a structure, and the calls need not agree. Activity calls are given as the source filed them. Unless noted, calls come from the whole dose curve; as a rule, active = well fitted curve in the direction sought with a large enough effect in the repeat runs; inconclusive = weak or mixed curves; inactive = no such curve, though single readings can be large; an effect the other way counts as inactive or inconclusive.
Key:
[1] = qHTS assay for small molecules that induce genotoxicity in human embryonic kidney cells expressing luciferase-tagged ATAD5 (AID 651632); note: nearly all actives have a fitted effect of over 15% in size
How it was run: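 Reporter cells (HEK293T) express luciferase-tagged ATAD5, a protein that accumulates after DNA damage. Treat 16 hr at 37C/5% CO2, add Amplite, wait 30 min at RT, and read luminescence.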

[2] = qHTS assay for small molecule agonists of the p53 signaling pathway - cell viability (AID 651633; calls by dose curve; note: nearly all actives have a fitted effect of over 30% in size; note: potency is the fitted concentration of half-maximal effect)
How it was run: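 p53RE-bla cells were treated with compound for 16 hours at 37 C. Cytotoxicity was then measured as CellTiter-Glo luminescence after 30 min at room temperature.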

[3] = qHTS assay for small molecule disruptors of the mitochondrial membrane potential - cell viability (AID 720634; calls by dose curve;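 note: human HepG2 liver cancer cells; nearly all actives have a fitted effect of over 20% in size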)
How it was run: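 Measuring cytotoxicity alongside mitochondrial potential, the screen quantified ATP by luminescence in HepG2 cells after 1 hr compound incubation and a 30 min room-temperature CellTiter-Glo step.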

[4] = qHTS assay for small molecule disruptors of the mitochondrial membrane potential (AID 720635); note: potency is the fitted concentration of half-maximal effect
How it was run: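 HepG2 cells exposed to compound 1 hr at 37C, then Mito-MPS dye 30 min. Ratio read of aggregate (540/590 nm) versus monomer (490/535 nm) fluorescence.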

[5] = qHTS assay to test for compound auto fluorescence at 590 nm (red) in HepG2 cells (AID 720674)
How it was run: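 Seeding: 2,000 HepG2 cells/well, MEM/10% FBS, overnight 37 C. Dosing: compound vs DMSO. Incubation: 1 hr, 37 C, 5% CO2. Read: fluorescence 540 ex/590 em, Rose Bengal sodium as red reference.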

[6] = qHTS assay to test for compound auto fluorescence at 535 nm (green) in HepG2 cells (AID 720675)
[7] = qHTS assay to test for compound auto fluorescence at 460 nm (blue) in HEK293 cells (AID 720678)
How it was run: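 Intrinsic compound fluorescence is recorded in live HEK293 cultures after overnight incubation at 37C, 5% CO2, using excitation 405 nm and emission 460 nm. Values are referenced to triamterene.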

[8] = qHTS assay to test for compound auto fluorescence at 590 nm (red) in HEK293 cells (AID 720679)
How it was run: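 Red autofluorescence, HEK293 cells: 2,000 cells/well; attach 4-5 hr 37C; add 23 nL cpd or DMSO; incubate o/n 37C 5% CO2; read Ex540/Em590; Rose Bengal sodium reference.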

[9] = qHTS assay to test for compound auto fluorescence at 535 nm (green) in HEK293 cells (AID 720680)
[10] = qHTS assay to test for compound auto fluorescence at 460 nm (blue) in HEK293 cell free culture (AID 720681)
How it was run: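 Compounds were added to cell-free DMEM with 10% FBS and fluorescence read directly. The blue channel used 405 nm excitation and 460 nm emission, with triamterene as the reference fluorophore.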

[11] = qHTS assay to test for compound auto fluorescence at 535 nm (green) in HEK293 cell free culture (AID 720682)
How it was run: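 Steps: dispense DMEM/10% FBS into empty wells; pin in compound or DMSO; measure fluorescence at 485/535 nm. Values are fluorescein equivalents.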

[12] = qHTS assay to test for compound auto fluorescence at 590 nm (red) in HEK293 cell free culture (AID 720683)
How it was run: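 Cell-free wells of DMEM with 10% FBS received compound, and intrinsic fluorescence was read at excitation/emission 540/590 nm. Values expressed as equivalence to Rose Bengal sodium.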

[13] = qHTS assay to test for compound auto fluorescence at 590 nm (red) in HepG2 cell free culture (AID 720684)
How it was run: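 Compounds are added to culture medium (MEM, 10% FBS) lacking cells, then fluorescence is read at excitation 540 nm, emission 590 nm, with Rose Bengal sodium as the equivalency standard.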

[14] = qHTS assay to test for compound auto fluorescence at 460 nm (blue) in HepG2 cell free culture (AID 720685)
How it was run: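 Compound (23 nL) or DMSO pinned into cell-free MEM with 10% FBS; blue fluorescence read at 405/460 nm excitation/emission, expressed as auto-fluorescence equivalency to triamterene.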

[15] = qHTS assay to test for compound auto fluorescence at 535 nm (green) in HepG2 cell free culture (AID 720686)
[16] = qHTS assay to test for compound auto fluorescence at 460 nm (blue) in HepG2 cells (AID 720687)
How it was run: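 HepG2 cells in MEM with 10% FBS, attached overnight at 37 C, were exposed to compound or DMSO for 1 hr at 37 C, 5% CO2. Blue fluorescence was read at 405/460 nm, with triamterene as reference fluorophore.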

[17] = target: Glucocorticoid receptor (Homo sapiens) (UniProt P04150); test: qHTS assay to identify small molecule agonists of the glucocorticoid receptor (GR) signaling pathway (AID 720691; active = well fitted activation curve with a large enough effect in the signal ratio in the repeat runs, not every such curve was filed as active; the % refers to the signal ratio; note: potency is the fitted concentration of half-maximal effect); settings: GR-bla HeLa, beta-lactamase reporter ratio, 18 h; activation: at 62.4 µM (top of the series)
How it was run: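 Reporter read-out: fluorescence intensity following 2 h room-temperature LiveBLAzer B/G FRET substrate loading. Prior step: GR-bla HeLa cells held 4 h, then treated 18 h at 37 C.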

[18] = target: Glucocorticoid receptor (Homo sapiens) (UniProt P04150); test: qHTS assay to identify small molecule antagonists of the glucocorticoid receptor (GR) signaling pathway (AID 720692; active = well fitted inhibition curve with a large enough effect in the signal ratio in the repeat runs, not every such curve was filed as active; the % refers to the signal ratio)
How it was run: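 Dexamethasone (5 nM final) stimulated a stably integrated GRE-beta-lactamase reporter in HeLa cells during 18 h co-incubation with compounds; signal was quantified as fluorescence intensity of B/G FRET substrate after 2 h.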

[19] = qHTS assay for small molecules that induce genotoxicity in human embryonic kidney cells expressing luciferase-tagged ATAD5 - cell viability (AID 651634; calls by dose curve; note: nearly all actives have a fitted effect of over 25% in size; note: potency is the fitted concentration of half-maximal effect)
How it was run: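 Seeding of 2,000 HEK293T ATAD5-luciferase cells per well preceded pin-tool compound transfer. Plates sat 15.5 hr at 37C under 5% CO2, then fluorescence was read after 30 min with CellTiter-Fluor.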

Glucocorticoid receptor (Homo sapiens), sequence (P04150 whole entry, looked up): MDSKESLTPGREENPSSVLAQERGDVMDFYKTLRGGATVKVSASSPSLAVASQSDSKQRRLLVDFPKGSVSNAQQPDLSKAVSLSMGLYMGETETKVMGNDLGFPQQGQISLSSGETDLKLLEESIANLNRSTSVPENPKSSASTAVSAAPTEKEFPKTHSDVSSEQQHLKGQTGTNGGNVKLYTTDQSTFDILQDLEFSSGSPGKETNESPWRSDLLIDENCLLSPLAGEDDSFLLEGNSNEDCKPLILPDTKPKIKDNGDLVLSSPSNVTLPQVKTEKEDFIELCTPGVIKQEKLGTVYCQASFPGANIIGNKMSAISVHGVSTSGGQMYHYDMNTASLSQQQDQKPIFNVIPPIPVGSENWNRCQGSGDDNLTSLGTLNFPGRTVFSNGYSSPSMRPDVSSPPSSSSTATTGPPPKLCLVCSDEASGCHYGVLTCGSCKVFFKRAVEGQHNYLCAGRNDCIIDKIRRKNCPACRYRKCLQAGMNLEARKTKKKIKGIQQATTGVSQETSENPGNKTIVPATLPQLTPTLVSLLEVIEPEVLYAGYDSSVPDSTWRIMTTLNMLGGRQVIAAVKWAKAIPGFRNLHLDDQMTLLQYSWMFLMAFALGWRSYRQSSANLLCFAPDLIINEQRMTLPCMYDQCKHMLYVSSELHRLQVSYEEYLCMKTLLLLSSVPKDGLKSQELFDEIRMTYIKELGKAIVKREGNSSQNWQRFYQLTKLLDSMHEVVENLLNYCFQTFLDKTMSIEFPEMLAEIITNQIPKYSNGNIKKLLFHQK

| Compound | Potency [1] | Potency [2] | Potency [3] | Potency [4] | outcome [5] | Potency [6] | Potency [7] | outcome [8] | outcome [9] | Potency [10] | outcome [11] | outcome [12] | outcome [13] | Potency [14] | Potency [15] | Potency [16] | Potency [17] | Potency [18] | Potency [19] |
| --- | --- | --- | --- | --- | --- | --- | --- | --- | --- | --- | --- | --- | --- | --- | --- | --- | --- | --- | --- |
| CCN(CC)C(=S)S | inactive | inactive | inactive | 2.98 µM (active) and inactive | inactive | inactive | inactive | inactive | inactive | inactive | inactive | inactive | inactive | inactive | inactive | inactive | inactive and 4.9 µM (active) | inactive | – |
| CC(=O)[O][Pb]([c]1ccccc1)([c]1ccccc1)[c]1ccccc1 | inactive | 2.73 µM (active) | – | 1.09 µM (active) | inactive | inactive | inactive | inactive | inactive | inactive | inactive | inactive | inactive | inactive | inactive | inactive | – | – | 686 nM (active) |
| CCC(C)Nc1c([N+](=O)[O-])cc(C(C)(C)C)cc1[N+](=O)[O-] (stereo not given) | inactive | inactive | – | – | inactive | inactive | inactive | – | inactive | inactive | – | inactive | inactive | inactive | inactive | inactive | inactive | inactive | inactive |
| ClSC(Cl)(Cl)Cl | inactive | inactive | – | inactive | inactive | inactive | inactive | inactive | inactive | inactive | inactive | inactive | inactive | inactive | inactive | inactive | – | – | inactive |
| Cc1cnc2c(C(=O)O)c(Cl)ccc2c1 | inactive | inactive | inactive | – | inactive | inactive | inactive | inactive | inactive | inactive | inactive | inactive | inactive | inactive | inactive | inactive | inactive | inactive | – |
| CC1(C)C(C=C(Cl)Cl)C1C(=O)OC(C#N)c1ccc(F)c(Oc2ccccc2)c1 (stereo not given) | inactive | inactive | – | 54.5 µM (active) | – | inactive | inactive | inactive | inactive | inactive | inactive | inactive | inactive | inactive | inactive | inactive | – | – | inactive |
| CCCCN(CCCC)C(=S)[S-].CCCCN(CCCC)C(=S)[S-].[Ni+2] | inactive | inactive | inactive | – | inactive | inactive | inactive | inactive | inactive | inactive | – | inactive | inactive | inactive | inactive | inactive | inactive | inactive | inactive |
| c1ccc2nc(N3CCNCC3)ccc2c1 | inactive | inactive | inactive | – | inactive | inactive | inactive | inactive | inactive | inactive | inactive | inactive | inactive | inactive | inactive | inactive | inactive | inactive | inactive |
| CC1(C)[C@H](/C=C2\CCSC2=O)[C@@H]1C(=O)OCc1coc(Cc2ccccc2)c1 | inactive | inactive | – | 21.7 µM (active) | inactive | inactive | inactive | inactive | inactive | inactive | inactive | inactive | inactive | inactive | inactive | inactive | inactive | – | inactive |
| COC(=O)C(C)N(C(=O)c1ccco1)c1c(C)cccc1C (stereo not given) | inactive | inactive | inactive | inactive | inactive | inactive | inactive | inactive | inactive | inactive | inactive | inactive | inactive | inactive | inactive | inactive | inactive | inactive | – |
| CNC(=O)O/N=C(\C)C(C)S(C)(=O)=O (stereo not given) | inactive | inactive | inactive | – | – | inactive | inactive | inactive | inactive | inactive | inactive | inactive | inactive | inactive | inactive | inactive | inactive | inactive | inactive |
| O=S1OCC2C(CO1)C1(Cl)C(Cl)=C(Cl)C2(Cl)C1(Cl)Cl (stereo not given) | inactive | 68.7 µM (active) and 54.4 µM (active) | – | – | – | inactive | inactive | inactive | inactive | inactive | inactive | inactive | inactive | inactive | inactive | inactive | – | – | inactive |
| Brc1cccc(-c2ccccc2)c1 | inactive | inactive | – | 0.436 µM (active) | inactive | inactive | inactive | inactive | inactive | inactive | inactive | inactive | inactive | inactive | inactive | inactive | – | inactive | inactive |
